Results on nine compounds are retold here after PubChem BioAssay (NCI).

Common to all, as to assay: NCI-60 one-dose screen, 48 h (100 = growth as untreated, 0 = no growth, -100 = all killed)
The test system of one assay is HCT-15 colon. The conditions noted are these: 10 µM unless noted.
The subject of another assay is HT29 colon. The conditions noted are these: 10 µM unless noted.
For another assay, the system named is SNB-19 CNS. As to conditions: 10 µM unless noted.
The next assay has as its system U251 CNS. As to conditions: 10 µM unless noted.
Another assay deals with PC-3 prostate. The conditions noted are these: 10 µM unless noted.
The next assay deals with SK-MEL-5 melanoma. The conditions noted are these: 10 µM unless noted.
For a further assay, the system named is UACC-62 melanoma. As to conditions: 10 µM unless noted.
The test system of a further assay is LOX IMVI melanoma. As to conditions: 10 µM unless noted.
Another assay relates to SK-MEL-28 melanoma. As to conditions: 10 µM unless noted.
The subject of the next assay is EKVX NSCLC. The conditions noted are these: 10 µM.
The test system of another assay is SN12C renal. The conditions noted are these: 10 µM unless noted.
For another assay, the system named is UO-31 renal. The conditions noted are these: 10 µM unless noted.
The subject of another assay is TK-10 renal. As to conditions: 10 µM unless noted.
The next assay deals with ACHN renal. As to conditions: 10 µM unless noted.
In another assay the test system is CAKI-1 renal. As to conditions: 10 µM unless noted.
Another assay has as its system A498 renal. The conditions noted are these: 10 µM unless noted.
The test system of the next assay is CCRF-CEM leukemia. As to conditions: 10 µM.
For the next assay, the system named is MOLT-4 leukemia. The conditions noted are these: 10 µM unless noted.
The next assay concerns SK-MEL-2 melanoma. As to conditions: 10 µM unless noted.
Another assay concerns SNB-75 CNS. As to conditions: 10 µM unless noted.

This is part of a sample that, as a whole, favours compounds with a hit. Of some 83,000 tested, about 20% had one in any assay.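 Note: values are percent growth. 100 is the growth of untreated cells, values between 100 and 0 indicate rising inhibition; between -100 and 0 indicates cell death.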 A number with no mark means an inactive call. Activity calls are given as the source filed them. Rule for the calls: active = growth percent below 10; inactive = the rest.

As for `Nc1nc(-c2cccc(Br)c2)cc(-c2cc3ccccc3oc2=O)n1`, the growth in the assay with HCT-15 colon is 106%; with HT29 colon, 117%; in the assay with SNB-19 CNS, 109%; with U251 CNS it was 106%; in the assay with PC-3 prostate, 122%; with SK-MEL-5 melanoma, 89.7%. Further, the growth in the assay on UACC-62 melanoma was 101%; in the assay with LOX IMVI melanoma, 95.8%; with SK-MEL-28 melanoma, 126%; in the assay on EKVX NSCLC it was 93.9%; with SN12C renal, 99.9%; with UO-31 renal, 64.2%. Besides, the growth was 74.8% with TK-10 renal; 98.2% in the assay with ACHN renal; 92% in the assay with CAKI-1 renal; 123% in the assay on A498 renal; 77.1% in the assay on CCRF-CEM leukemia; 82.4% in the assay with MOLT-4 leukemia.

As for `OCC(O)C(O)CC1SCCS1` (configuration not stated), the growth in the assay with HCT-15 colon was 104%; in the assay with HT29 colon, 101%; in the assay with SNB-19 CNS it was 94.8%; with U251 CNS, 99.9%; with PC-3 prostate, 102%; with UACC-62 melanoma, 97.7%. For the same compound, the growth was 91.8% in the assay with LOX IMVI melanoma; 110% with SK-MEL-28 melanoma; 107% in the assay on SK-MEL-2 melanoma; 97.2% in the assay on EKVX NSCLC; 97.9% in the assay on SN12C renal; 78% in the assay with UO-31 renal. The growth with TK-10 renal is 96.5%; in the assay on ACHN renal it was 103%; in the assay with CAKI-1 renal, 98%; with A498 renal, 101%; with CCRF-CEM leukemia it was 90.6%; in the assay on MOLT-4 leukemia, 84.8%.

For `COc1cc(-c2nn(-c3ccc(NC(=O)Nc4cc(C(F)(F)F)cc(C(F)(F)F)c4)cc3)cc2-c2ccncc2)ccc1Cl`, the growth in the assay on HCT-15 colon was 6.27% (active); in the assay with HT29 colon, -30.2% (active); with SNB-19 CNS, 26.7%; in the assay on U251 CNS, 7.85% (active); with PC-3 prostate, 10.6%; in the assay with SK-MEL-5 melanoma, -71% (active). Besides, the growth in the assay on UACC-62 melanoma was 3.75% (active); with LOX IMVI melanoma it was -1.69% (active); in the assay on SK-MEL-28 melanoma it was 5.41% (active); in the assay on EKVX NSCLC, -1.64% (active); in the assay with SN12C renal, 17.3%; in the assay on TK-10 renal it was -32.5% (active). For the same compound, the growth in the assay on ACHN renal was 4.08% (active); with CAKI-1 renal, -12.5% (active); in the assay on A498 renal, -1.9% (active); with CCRF-CEM leukemia, 16.6%; in the assay on MOLT-4 leukemia, 7.23% (active).

`CCCCCCNc1nc(N2CCOCC2)c2[nH]c(NCCCCCC)nc2n1`: the growth is -74.6% (active) in the assay with HCT-15 colon; -95.1% (active) in the assay on SNB-75 CNS; -92.7% (active) in the assay on SNB-19 CNS; -93.4% (active) in the assay on U251 CNS; -21.2% (active) with PC-3 prostate; -90.6% (active) in the assay with SK-MEL-5 melanoma. Further, the growth in the assay on UACC-62 melanoma was -97.4% (active); with LOX IMVI melanoma, -100% (active); in the assay with SK-MEL-28 melanoma, -94.4% (active); in the assay with EKVX NSCLC, -51.5% (active); in the assay on SN12C renal, -94.9% (active); in the assay with UO-31 renal, -81% (active). Moreover, the growth in the assay with TK-10 renal was -97.2% (active); in the assay with ACHN renal, -92.7% (active); with CAKI-1 renal, -63.8% (active); with CCRF-CEM leukemia, -32.3% (active); in the assay on MOLT-4 leukemia it was -53.6% (active).

`COC(c1ccccc1)C(Br)C(=O)c1ccccc1` (configuration not stated): the growth in the assay with HCT-15 colon was 90.7%; in the assay with HT29 colon, 106%; in the assay on SNB-19 CNS, 96.3%; with PC-3 prostate, 91.3%; in the assay with SK-MEL-5 melanoma, 94.1%; with UACC-62 melanoma, 84.9%. Moreover, the growth in the assay with LOX IMVI melanoma is 97.8%; in the assay with SK-MEL-28 melanoma, 102%; in the assay with SK-MEL-2 melanoma it was 95.7%; in the assay with EKVX NSCLC, 103%; with SN12C renal, 94.3%; in the assay with UO-31 renal it was 75.8%. Moreover, the growth in the assay with TK-10 renal is 91.5%; in the assay with ACHN renal, 94.6%; with CAKI-1 renal, 85%; with A498 renal, 98.6%; with CCRF-CEM leukemia, 69.9%; in the assay on MOLT-4 leukemia, 98%.

As to `COC(=O)c1cc(O)c2cc3c(cc2c1-c1cc(OC)c(OC)c(OC)c1)OCO3`, the growth in the assay with HCT-15 colon was 23.6%; with HT29 colon, -9.35% (active); with SNB-19 CNS, 36.9%; in the assay with U251 CNS, 42.3%; in the assay on SK-MEL-5 melanoma it was 3.09% (active); in the assay on UACC-62 melanoma, 44.2%. In addition, the growth in the assay with LOX IMVI melanoma was 29.7%; with SK-MEL-28 melanoma it was 51.5%; in the assay with EKVX NSCLC it was 55.8%; in the assay on SN12C renal it was 34.1%; in the assay with UO-31 renal, 44.8%; with TK-10 renal, 43.2%. The growth in the assay on ACHN renal was 36.8%; in the assay on CAKI-1 renal it was 30.2%; in the assay on A498 renal, 45.6%; in the assay with CCRF-CEM leukemia, 8.87% (active); with MOLT-4 leukemia it was 35.3%.

Take `CCCCCCCCCCCCOC(=O)/C=C\C(=O)NC(N)=O`: the growth in the assay on HCT-15 colon was 57.9%; in the assay on HT29 colon, 88.6%; in the assay with SNB-19 CNS it was 91.6%; with U251 CNS, 74%; in the assay with PC-3 prostate, 71.6%; in the assay with UACC-62 melanoma it was 82%. The growth was 99.2% in the assay on SK-MEL-28 melanoma; 50.7% with SK-MEL-2 melanoma; 93% with UO-31 renal; 86.9% in the assay on TK-10 renal; 88.4% in the assay with ACHN renal; 90.3% in the assay with CAKI-1 renal. The growth in the assay with A498 renal is 101%; in the assay on MOLT-4 leukemia it was 45.1%.

For the compound `CCOC(=O)C(C)C(C)(O)c1ccccc1` (configuration not stated), the growth was 108% in the assay on HCT-15 colon; 106% with HT29 colon; 107% in the assay on U251 CNS; 99.9% with PC-3 prostate; 102% with SK-MEL-5 melanoma; 97.4% with UACC-62 melanoma. In addition, the growth with LOX IMVI melanoma was 93.8%; in the assay on SK-MEL-28 melanoma, 101%; in the assay with SK-MEL-2 melanoma, 97.7%; in the assay with SN12C renal it was 98.2%; in the assay with UO-31 renal, 78.5%; in the assay with ACHN renal it was 111%. The growth with CAKI-1 renal was 109%; with A498 renal it was 91.5%; with MOLT-4 leukemia, 95.4%.

As to `Cc1cc2cn3c4ccc(O)cc4[nH]c(=O)c3c2cc1C`, the growth is 3.8% (active) in the assay with HCT-15 colon; -67.6% (active) with HT29 colon; 40.7% in the assay with SNB-19 CNS; -44.1% (active) in the assay with U251 CNS; 37.5% in the assay with PC-3 prostate; -31.5% (active) with SK-MEL-5 melanoma. In addition, the growth was 49% with UACC-62 melanoma; 4.61% (active) with LOX IMVI melanoma; -14.3% (active) in the assay with SK-MEL-28 melanoma; 41.3% with EKVX NSCLC; 38.5% in the assay with SN12C renal; 3.07% (active) in the assay with UO-31 renal. Further, the growth with TK-10 renal is 0.912% (active); in the assay on ACHN renal, 11.8%; in the assay with CAKI-1 renal it was -5.2% (active); with A498 renal, 18.6%; in the assay with CCRF-CEM leukemia it was -7.53% (active); with MOLT-4 leukemia, -18.2% (active).
